Our source for the Potency and activity change, negative = cytotoxicity values is PubChem BioAssay (Tox21).

Inconclusive results are not listed. Entries that show only a call come without a potency. Unmarked numbers belong to inactive results. Calls of active or inactive are those of the source. Calls follow the shape of the dose curve; as a rule, active = well fitted cell-killing curve with a large enough effect in the repeat runs; inconclusive = weak or mixed curves, or effect the other way; inactive = flat fitted curve, though single readings scatter.

The nature of the assay: cAMP Responsive Elements (CRE) small molecule agonists, cell-based qHTS assay: qHTS cell viability counter screen (AID 2060914). Also: nearly all actives have a fitted effect of over 50% in size. To be noted: CRE-bla HEK293T viability, CellTiter-Glo luminescence, 5 h; series mostly up to 92.4 µM. From the text: National Center for Advancing Translational Sciences [NCATS]
Division of Preclinical Innovation [DPI]
U.S. Environmental Protection Agency [EPA]
National Institutes of Environmental Health Sciences [NIEHS]
National Toxicology Program [NTP]
U.S. Food and Drug Administration [FDA]
CREB (cyclic-AMP Responsive Element Binding Protein) is a cellular transcription factor. It binds to certain DNA sequences called cAMP Responsive Elements (CRE) and regulates the transcription of the genes. […] This cell line can be used to find agonists/antagonists of the cyclic AMP signaling pathway. The activation of the report gene under culture conditions can be detected by fluorescence intensity. This cell line has been used to screen the Tox21 10K compound library to identify agonists that induce oxidative stress. The cytotoxicity of the Tox21 compound library against the CRE-bla cell line was tested in parallel by measuring the cell viability using CellTiter-Glo assay (Promega, Madison, WI) in the same wells.
Tox21 Assay Protocol Summary:
CRE-bla Hek 293T cells were suspended in assay medium (DMEM containing 10% dialyzed FBS, 0.1 mM NEAA, 1 mM sodium pyruvate and 25 mM HEPES) and dispensed at 2,000 cells/5 uL /well into 1536-well black wall/clear bottom plates using a Multidrop Combi (ThermoFisher Scientific, Waltham, MA) dispenser. After the assay plates were incubated at 37 C/5% CO2 for 18 hrs, 23 nL of compounds dissolved in DMSO, positive controls or DMSO only was transferred to the assay plate by a pintool workstation (Kalypsys, San Diego, CA). After the plates were incubated at 37 C/5% CO2 for 3 hrs, 1 uL of LiveBLAzer B/G FRET substrate (Invitrogen, Carlsbad, CA) was added to each well using Bioraptr Flying Reagent Dispenser (FRD, Aurora Discovery, San Diego, CA). The plates were incubated at room temperature for 2 h, then fluorescence intensities were measured using an Envision plate reader (PerkinElmer, Shelton, CT) at Excitation 405nm, Emission 460nm and 530nm. The % activity was determined from the ratio of 460nm/530nm. For cell viability readout that measures cytotoxicity, 4 uL /well of CellTiter-Glo reagent was added into the assay plates using Bioraptr FRD. After 30 min incubation at room temperature, the luminescence intensity in the assay plates was measured using a ViewLux (PerkinElmer, Shelton, CT) plate reader.
Background: qHTS replaces the single test concentration by a dilution series.
As to `C=CC(=O)OCC(Br)CBr` (stereo not given), the Potency entry is “inactive”.
Still for that read-out and setting: then `O=C1CCCCCCCCCCC1`, with “inactive”; and `CCCCCCCCC(=O)Cl`, with “inactive”; and `CCOC(=O)NNc1nncc2ccccc12`, with “inactive”.
On to `CCCCCCCCCCCCCCCCCO`, for which the activity change, negative = cytotoxicity is -1.37% [at 18.9 µM].
Consider `COc1nc(C)nc(N)n1`, for which the Potency result is “inactive”.
As to `CCC=CC#N`, the Potency result is “inactive”.
The same measure, in the same setting: the value for `c1ccc2[nH]cnc2c1` was “inactive”; that for `Fc1c(F)c(F)c(Br)c(F)c1F` was “inactive”; that for `CCCCOCCOCCOCCCC` was “inactive”.
As for `OCCCC1CCCCC1`, the Potency result was “inactive”.
Same read-out and setting: then `O=c1cc(O)c(Cl)c[nH]1`, with “inactive”; and `Cc1cc([N+](=O)[O-])ccc1N`, with “inactive”; and `CC1=CC(=O)/C(=C(/C)O)C(=O)O1`, with “inactive”.
Still for that read-out and setting: then `CCc1cc(Cc2cc(CC)cc(C(C)(C)C)c2O)c(O)c(C(C)(C)C)c1`, with “inactive”; and `CC1CCCC1`, with “inactive”; and `CC(C)CC(=O)CC(C)CC(C)C` (stereo not given), with “inactive”.
Same read-out and setting: then `O=C(O)c1cc(C(=O)O)cc(S(=O)(=O)O)c1`, with “inactive”.
For the compound `CCCCCCCCCCCCCCCC(=O)OC`, the activity change, negative = cytotoxicity was -20.6% [at 18.9 µM].
Turning to `C/C=C/CO`, the Potency result is “inactive”.
Same read-out and setting: the value for `CCCCC(CC)COCCO` (stereo not given) was “inactive”; that for `CCCCOCCOCCOCc1cc2c(cc1CCC)OCO2` was “inactive”.
`CC1(C)C(=O)N(Cl)C(=O)N1Br`: the Potency entry was “inactive”.
As to `NCc1ccco1`, the Potency entry was “inactive”.
For the compound `CCCOc1ccc(C(=O)OCCN(CC)CC)cc1N`, the Potency entry was “inactive”.
On the same count and under the same terms, the value for `CCC(CC)(CC(=O)Nc1cccc(/C=C/c2nc(C3CCC3)cs2)c1)C(=O)O` was “inactive”; that for `CC/C(C)=N\O[Si](C)(O/N=C(\C)CC)O/N=C(\C)CC` was “inactive”.
On to `CC(=O)CC/C=C(\C)CC/C=C(\C)CC/C=C(\C)CCC=C(C)C`, for which the Potency entry was “inactive”.
On the same count and under the same terms, then `CC1(C)O[C@@H]2C[C@H]3[C@@H]4C[C@H](F)C5=CC(=O)C=C[C@]5(C)[C@@]4(F)[C@@H](O)C[C@]3(C)[C@]2(C(=O)CO)O1`, with “inactive”.
Regarding `O=C(O)Cc1cccc(-c2cc(CCCCCCc3ccc(O[C@H]4O[C@H](CO)[C@@H](O)[C@H](O)[C@@H]4O)c(-c4cccc(CC(=O)O)c4)c3)ccc2O[C@H]2O[C@H](CO)[C@@H](O)[C@H](O)[C@@H]2O)c1`, the activity change, negative = cytotoxicity is 10.9% [at 0.349 µM].
For the compound `C[Si](NC1CCCCC1)(NC1CCCCC1)NC1CCCCC1`, the Potency entry is “inactive”.
On the same count and under the same terms, the value for `O=C(O)c1ccc2c(c1)C(=O)OC2=O` was “inactive”; that for `Fc1ccc([C@@H]2CCNC[C@H]2COc2ccc3c(c2)OCO3)cc1` was “inactive”; that for `Clc1ccc(C(Cn2ccnc2)OCc2c(Cl)cccc2Cl)c(Cl)c1` (stereo not given) was “inactive”.
Same read-out and setting: the value for `CC(=O)Nc1nnc(S(N)(=O)=O)s1` was “inactive”; that for `C=CCCCCCCCCCC` was “inactive”; that for `C1CCSC1` was “inactive”.
For the compound `CCCC(O)C(CC)CO` (stereo not given), the Potency entry is “inactive”.
Take `O=CN1CCCCC1`: the Potency entry is “inactive”.
Same read-out and setting: then `O=C(O)c1cccc(C(F)(F)F)c1`, with “inactive”.
